Measurements published in article PMC4336329 (PLoS ONE, 2015).
In all, about 310,000 compounds went through this assay and about 14,000 (4.5%) showed an effect of 50% or more. Effects have a minus sign here. What follows is part of a selection rich in strong results, with near analogues and random picks from the rest.

Target: human ether-à-go-go-related gene (hERG) potassium channel (human, UniProt Q12809)
Assay: primary screen, population patch clamp on CHO cells stably expressing hERG; higher = less effect of the substance
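Further: peak tail current of the secondary pulse compared with the same well before compound.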

Sequence of human ether-à-go-go-related gene (hERG) potassium channel (Q12809 whole entry, looked up): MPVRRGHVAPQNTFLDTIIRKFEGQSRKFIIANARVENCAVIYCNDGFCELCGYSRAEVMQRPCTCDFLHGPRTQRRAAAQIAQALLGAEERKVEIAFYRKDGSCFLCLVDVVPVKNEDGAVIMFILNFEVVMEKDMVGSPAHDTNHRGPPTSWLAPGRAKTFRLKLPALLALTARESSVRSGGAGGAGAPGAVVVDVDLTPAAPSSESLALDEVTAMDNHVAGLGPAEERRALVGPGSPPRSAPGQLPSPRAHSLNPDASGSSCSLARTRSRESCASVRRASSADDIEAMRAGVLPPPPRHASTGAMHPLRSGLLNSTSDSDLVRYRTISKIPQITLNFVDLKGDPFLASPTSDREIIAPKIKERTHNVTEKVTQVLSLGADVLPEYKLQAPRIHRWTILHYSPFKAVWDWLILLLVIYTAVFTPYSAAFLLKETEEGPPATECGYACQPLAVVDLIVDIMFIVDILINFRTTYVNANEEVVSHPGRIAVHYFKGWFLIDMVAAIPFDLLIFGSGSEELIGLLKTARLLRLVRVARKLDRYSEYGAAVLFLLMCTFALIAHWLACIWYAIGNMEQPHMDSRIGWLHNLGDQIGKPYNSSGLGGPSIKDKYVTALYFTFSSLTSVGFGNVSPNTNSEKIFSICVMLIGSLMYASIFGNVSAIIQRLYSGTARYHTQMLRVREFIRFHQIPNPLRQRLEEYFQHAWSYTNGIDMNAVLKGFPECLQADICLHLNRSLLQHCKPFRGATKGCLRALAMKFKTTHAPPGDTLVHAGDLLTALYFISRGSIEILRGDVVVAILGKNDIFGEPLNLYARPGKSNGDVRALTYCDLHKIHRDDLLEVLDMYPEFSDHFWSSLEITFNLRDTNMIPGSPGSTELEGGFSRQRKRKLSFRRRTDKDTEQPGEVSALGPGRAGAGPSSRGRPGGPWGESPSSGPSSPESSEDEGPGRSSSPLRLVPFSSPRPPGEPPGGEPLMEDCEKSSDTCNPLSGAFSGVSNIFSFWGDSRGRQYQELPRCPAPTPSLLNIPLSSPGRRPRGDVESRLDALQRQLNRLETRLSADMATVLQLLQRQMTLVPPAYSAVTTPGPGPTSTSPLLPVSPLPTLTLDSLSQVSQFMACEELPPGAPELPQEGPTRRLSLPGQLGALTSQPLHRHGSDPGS

Row | Structure (SMILES) | hERG current change (%, negative = inhibition) at 10uM [%]
1 | CC(C)(C)C(=O)C[n+]1ccc(C(N)=O)cc1.[Br-] | 0.811
2 | Cc1cccc(C(=O)N2CCC(N3CCC(C(=O)N4CCOCC4)CC3)CC2)c1 | -9.81
3 | Cc1nn(C2CCCCC2)c(N)c1-c1ccccc1 | -3.53
4 | CCN(CC)CCN(C(=O)CCS(=O)(=O)c1ccccc1)c1nc2cc3c(cc2s1)OCO3.Cl | -20.6
5 | Cc1[nH]c2ccccc2c1C(=O)C(=O)N1CC=C(c2ccccc2)CC1 | -11.3
6 | COC(=O)CSC1=C(C#N)C(c2ccc(Cl)cc2)C(C(=O)OC)C(=O)N1 (stereo not drawn) | 0.571
7 | COc1cccc(CN(C)C(=O)CCNC(=O)c2ccc(Br)cc2)c1 | 0.786
8 | COc1ccccc1NC(=O)Nc1nc(CC(=O)NCc2ccc(F)cc2)cs1 | -11.4
9 | CCCCN(CCCNC(=O)c1c(C)cc(=O)oc1C)c1ccccc1 | -64.4
10 | Cc1[nH]c(=O)[nH]c(=O)c1S(=O)(=O)Nc1ccc(F)cc1Cl | 17.1
11 | O=C(O)CCCC(=O)N1CCN(c2cccc(Cl)c2)CC1 | 2.98
12 | O=C(NCc1ccc(OC(F)(F)F)cc1)c1cc(-c2ccccc2)nn1CC1CC(c2cccnc2)=NO1 (stereo not drawn) | -57.4
13 | CC1CN(CC(=O)Nc2ccc(S(N)(=O)=O)cc2)CC(C)O1 (stereo not drawn) | -52
14 | O=C(O)c1ccc([N+](=O)[O-])c2c1C(=O)c1ccccc1C2=O | 23.5
15 | COc1ccc(C(=O)N(C)c2ccccc2C(=O)NCCc2ccccc2)cc1 | -20.2
16 | Cc1nc(SCC(=O)NCc2ccco2)c2c(C)c(C)sc2n1 | -2.85
17 | O=[N+]([O-])c1cccc(/C=N/NC2CCS(=O)(=O)C2)c1 (stereo not drawn) | 11.9
18 | C=CCn1c(SCCN2CCOCC2)nc2c1c(=O)[nH]c(=O)n2C | 8.38
19 | O=C(CCS(=O)(=O)Cc1ccccc1)N1CCc2ccccc2C1 | -0.206
20 | CCN(CC)CCCNC(=O)c1cc(Sc2nnc(C)s2)nc2ccccc12 | -40.4
21 | O=C(c1cccs1)N1CCN(c2ncccn2)CC1 | 0.299
22 | CCN(C(=O)c1ccc(C)c(Br)c1)c1ccccc1 | -20.5
23 | O=c1c2[nH]c3ccc(F)cc3c2ncn1CCCN1CCOCC1 | -31.3

Row | Structure (SMILES) | hERG current change (%, negative = inhibition) at 10uM [%]
24 | O=C(Nc1ccncc1)c1cc(S(=O)(=O)N2CCCCC2)ccc1Cl | -56.2
25 | COc1cc(OC)cc(-c2c(-c3cccs3)c3cc(-c4ccc(OC)c(F)c4)ccc3n2C)c1 | 12.3
26 | Cl.NNc1nc(-c2ccccc2)cs1 | 29.7
27 | Cc1n[nH]c(=O)nc1NCc1ccccc1Cl | 3.23
28 | COc1ccc(NC(=O)c2nn(C34CC5CC(CC(C5)C3)C4)cc2[N+](=O)[O-])cc1 | -0.0263
29 | Cc1noc(C)c1CSCC(=O)N1CCN(c2ccc(F)cc2)CC1 | -38.1
30 | COc1ccccc1Nc1nc(N)nc(CN2CCC(C)CC2)n1 | -67.5
31 | O=C1C=C(NCc2ccc(Cl)cc2)CCC1 | -25.2
32 | Cc1cc(NC(=O)c2cccnc2)ccc1NC(=O)c1cc2ccccc2o1 | 11.1
33 | c1ccc(Cn2c(CNc3nc4ccccc4n3CCN3CCCCC3)nc3ccccc32)cc1 | -68.5
34 | CC1Cc2ccccc2N1S(=O)(=O)c1cccc(C(=O)NCCCn2ccnc2)c1 (stereo not drawn) | -50.1
35 | CC(C)(O[C@@H]1O[C@H](CO)[C@@H](O)[C@H](O)[C@H]1O)[C@@H]1CC=C(C(=O)O)CC1 | 15.5
36 | Cc1ccccc1NC(=O)Cn1nc(-c2ccc(Cl)s2)ccc1=O | 13.6
37 | NS(=O)(=O)c1ccc(CCNC(=O)c2cc(-c3ccccc3)nc3ccccc23)cc1 | -10.4
38 | Nc1nnnn1CC(=O)N/N=C/c1ccc(-c2cccc(Cl)c2)o1 | 8.79
39 | COc1ccc(OC)c(NC(=O)CCCCCn2nnc3ccccc3c2=O)c1 | -2.09
40 | Nc1ccc(-c2cc(N)n(-c3ccccc3)n2)cc1 | 0.669
41 | O=C(CN1CCN(Cc2ccc(Cl)cc2)C1=O)NCCCN1CCN(c2ccc(F)cc2)CC1 | -81
42 | COCCNC(=O)c1cc2cc3ccc(OC)cc3nc2o1 | 12.8
43 | CCn1c2ccccc2c2nnc(SCCN3CCOCC3)nc21 | 3.2
44 | CCOC(=O)c1c(NCc2ccc3c(c2)OCO3)c2ccccc2[nH]c1=O | -10.8
45 | CCOC(=O)C1(CCCc2ccccc2)CCN(C2CCCC2)CC1 | -69.7
